We go through eight molecules from PubChem BioAssay (EPA / NIEHS).

Activity calls are given as the source filed them. Rule for the calls: active = hit-call score of the fitted dose curve at least 0.9, where 1 is the maximum; inactive = score below 0.9.

Read-out in assay [1]: TIMP metallopeptidase inhibitor 1 (TIMP1), TIMP1 (gene 7076)
Kind of assay: BSK_hDFCGF_TIMP1: BioMAP Diversity Plus: hDFCGF Assay for TIMP metallopeptidase inhibitor 1 (TIMP1) Biomarker Activity (AID 2283062). Conditions: primary human foreskin fibroblasts; actives raise or lower the signal. A digest of the protocol:
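Fibroblasts from human foreskin are treated with test chemical and harvested at 24 h. TIMP-1 is quantified by ELISA, and gain or loss of signal is scored against DMSO.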

Read-out in assay [2]: Monokine induced gamma interferon (MIG), CXCL9 (gene 4283)
In words: BSK_hDFCGF_MIG: BioMAP Diversity Plus: hDFCGF Assay for Monokine induced gamma interferon (MIG) Biomarker Activity (AID 2283063). Particulars: primary human foreskin fibroblasts; actives raise or lower the signal. The gist of the method: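 MIG signal, determined by ELISA, reflects 24 h chemical exposure of human skin primary fibroblasts. DMSO serves as negative control and baseline.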

Read-out in assay [3]: Plasminogen activator inhibitor-1 (PAI1), SERPINE1 (gene 5054)
Kind of assay: BSK_hDFCGF_PAI1: BioMAP Diversity Plus: hDFCGF Assay for Plasminogen activator inhibitor-1 (PAI1) Biomarker Activity (AID 2283066). Conditions: primary human foreskin fibroblasts; actives raise or lower the signal. The gist of the method: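 PAI-1 levels in human dermal foreskin fibroblasts were quantified by ELISA 24 h after dosing, with gain or loss analysed against DMSO. Overt cytotoxicity was checked by sulforhodamine B total-protein staining in parallel cultures.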

Read-out in assay [4]: Intercellular Adhesion Molecule 1 (ICAM1), ICAM1 (gene 3383)
Kind of assay: BSK_KF3CT_ICAM1: BioMAP Diversity Plus: KF3CT Assay for Intercellular Adhesion Molecule 1 (ICAM1) Biomarker Activity (AID 2283067). Particulars: primary human keratinocytes with fibroblasts; actives raise or lower the signal. A digest of the protocol:
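Dose the keratinocyte/fibroblast co-culture, wait 24 h, measure ICAM-1 by ELISA, then fit increases or decreases against DMSO. Cytotoxicity is checked in parallel cultures by SRB total-protein staining.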

Read-out in assay [5]: Interferon-gamma inducible Protein 10 (IP10), CXCL10 (gene 3627)
Kind of assay: BSK_KF3CT_IP10: BioMAP Diversity Plus: KF3CT Assay for Interferon-gamma inducible Protein 10 (IP10) Biomarker Activity (AID 2283068). Particulars: primary human keratinocytes with fibroblasts; actives raise or lower the signal. A digest of the protocol: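 Human keratinocyte plus foreskin fibroblast primary co-culture exposed to test chemical for 24 h; IP-10 measured by ELISA. Concentration-response fitted bidirectionally against DMSO control as baseline.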

The nature of assay [6]: BSK_KF3CT_SRB: Viability Assessment in the BioMAP Diversity Plus: KF3CT Assay (AID 2283069). Conditions: primary human keratinocytes with fibroblasts. A digest of the protocol:
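Cytotoxicity was gauged by SRB staining (0.1% SRB, 10% TCA fixation, 560 nm) of parallel cultures at 24 h. The cells were primary human skin keratinocytes co-cultured with fibroblasts, and activity was fitted in both directions against DMSO.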

Read-out in assay [7]: Interleukin-1 alpha (IL1a), IL1A (gene 3552)
In words: BSK_KF3CT_IL1a: BioMAP Diversity Plus: KF3CT Assay for Interleukin-1 alpha (IL1a) Biomarker Activity (AID 2283070). Conditions: primary human keratinocytes with fibroblasts; actives raise or lower the signal. A digest of the protocol:
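IL-1a was detected by ELISA 24 h after chemical treatment of a co-culture of human skin keratinocytes and foreskin fibroblasts. Gain or loss of signal was fitted against the DMSO baseline.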

Read-out in assay [8]: TIMP metallopeptidase inhibitor 2 (TIMP2), TIMP2 (gene 7077)
Kind of assay: BSK_KF3CT_TIMP2: BioMAP Diversity Plus: KF3CT Assay for TIMP metallopeptidase inhibitor 2 (TIMP2) Biomarker Activity (AID 2283071). Conditions: primary human keratinocytes with fibroblasts; actives raise or lower the signal. The gist of the method: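 TIMP-2 measured by ELISA at 24 h in human keratinocyte/fibroblast primary co-cultures exposed to chemicals. Both increases and decreases were fitted against DMSO. Parallel cultures were stained with SRB for total protein as an overt-cytotoxicity check.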

Read-out in assay [9]: Transforming growth factor beta 1 (TGFb1), TGFB1 (gene 7040)
Kind of assay: BSK_KF3CT_TGFb1: BioMAP Diversity Plus: KF3CT Assay for Transforming growth factor beta 1 (TGFb1) Biomarker Activity (AID 2283072). Particulars: primary human keratinocytes with fibroblasts; actives raise or lower the signal. The gist of the method:
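ELISA quantifies TGF-b1 at 24 h post-dose in a primary human skin co-culture of keratinocytes and fibroblasts, with gain or loss judged against DMSO. Parallel SRB total-protein staining flags overt cytotoxicity.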

Read-out in assay [10]: C-C motif chemokine 2 (Homo sapiens) (UniProt P13500)
In words: BSK_KF3CT_MCP1: BioMAP Diversity Plus: KF3CT Assay for Monocyte Chemoattractant Protein 1 (MCP1/CCL2) Biomarker Activity (AID 2283073). Particulars: primary human keratinocytes with fibroblasts; actives raise or lower the signal. The gist of the method: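 Keratinocytes and foreskin fibroblasts were co-cultured, dosed with chemical, and sampled 24 h later. MCP-1 was quantified by ELISA, and the endpoint was analyzed with bidirectional fitting using DMSO as negative control.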

Read-out in assay [11]: Matrix Metallopeptidase 9 (MMP9), MMP9 (gene 4318)
Kind of assay: BSK_KF3CT_MMP9: BioMAP Diversity Plus: KF3CT Assay for Matrix Metallopeptidase 9 (MMP9) Biomarker Activity (AID 2283074).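 For AC50: MMP9 protein level quantified by ELISA in the co-culture.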 Particulars: primary human keratinocytes with fibroblasts; actives raise or lower the signal. A digest of the protocol: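 MMP-9 quantified by ELISA after 24 h chemical treatment of primary human skin keratinocyte/fibroblast co-cultures; gain or loss fitted against DMSO, with parallel SRB staining (0.1% SRB, 560 nm) for overt cytotoxicity.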

Read-out in assay [12]: urokinase plasminogen activator (uPA), PLAU (gene 5328)
In words: BSK_KF3CT_uPA: BioMAP Diversity Plus: KF3CT Assay for urokinase plasminogen activator (uPA) Biomarker Activity (AID 2283075). Conditions: primary human keratinocytes with fibroblasts; actives raise or lower the signal. The gist of the method: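 ELISA read-out of uPA 24 h after dosing human skin keratinocytes co-cultured with foreskin fibroblasts. Signal change fitted both ways relative to DMSO; sulforhodamine B on parallel cultures marks overt cytotoxicity.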

Read-out in assay [13]: CD40, CD40 (gene 958)
Kind of assay: BSK_LPS_CD40: BioMAP Diversity Plus: LPS Assay for CD40 Biomarker Activity (AID 2283076). Conditions: primary human HUVEC with PBMC; actives raise or lower the signal. A digest of the protocol:
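CD40 signal, measured by ELISA, is fitted in both directions relative to DMSO vehicle. The system is an LPS-driven human vascular primary co-culture of endothelial cells and PBMC, sampled 24 h after compound addition.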

Read-out in assay [14]: E-selectin (Homo sapiens) (UniProt P16581)
In words: BSK_LPS_Eselectin: BioMAP Diversity Plus: LPS Assay for Eselectin Biomarker Activity (AID 2283077). Conditions: primary human HUVEC with PBMC; actives raise or lower the signal. A digest of the protocol: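 Signal of E-selectin, detected by ELISA, served as the endpoint; cells were umbilical vein endothelium with PBMC, read 24 h after treatment. DMSO defined baseline, and both increases and decreases were fitted.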

Read-out in assay [15]: Interleukin-8 (IL8), CXCL8 (gene 3576)
In words: BSK_LPS_IL8: BioMAP Diversity Plus: LPS Assay for Interleukin-8 (IL8) Biomarker Activity (AID 2283078). Particulars: primary human HUVEC with PBMC; actives raise or lower the signal. The gist of the method:
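Endothelial cells and PBMC from human donors are co-cultured, treated with chemicals and LPS, then assayed for IL-8 by ELISA after 24 h. Parallel SRB staining (0.1% SRB after 10% TCA fixation, 560 nm) flags cytotoxicity.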

Assay [16] can be described thus: BSK_LPS_SRB: Viability Assessment in the BioMAP Diversity Plus: LPS Assay (AID 2283079).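 Note: total protein by sulforhodamine B absorbance as a cytotoxicity measure; measured one day after compound addition; fitted in both directions against DMSO so loss or gain of signal counts.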 Conditions: primary human HUVEC with PBMC. The gist of the method:
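Overt cytotoxicity was gauged by sulforhodamine B total-protein staining in a primary human vascular endothelial and mononuclear cell co-culture 24 h post-dosing. Activity was fitted in both directions relative to DMSO.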

Read-out in assay [17]: Interleukin-1 alpha (IL1a), IL1A (gene 3552)
In words: BSK_LPS_IL1a: BioMAP Diversity Plus: LPS Assay for Interleukin-1 alpha (IL1a) Biomarker Activity (AID 2283080). Particulars: primary human HUVEC with PBMC; actives raise or lower the signal. A digest of the protocol:
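Measured: IL-1 alpha via ELISA at 24 h in LPS-activated human umbilical vein endothelium–PBMC co-culture. Baseline: DMSO, bidirectional fitting.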

Read-out in assay [18]: Monocyte Chemoattractant Protein-1 (MCP1), CCL2 (gene 6347)
In words: BSK_LPS_MCP1: BioMAP Diversity Plus: LPS Assay for Monocyte Chemoattractant Protein-1 (MCP1) Biomarker Activity (AID 2283081).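 For AC50: secreted MCP-1 protein quantified by ELISA in culture supernatant.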 Conditions: primary human HUVEC with PBMC; actives raise or lower the signal. The gist of the method: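 LPS-stimulated HUVEC/PBMC co-culture; chemical, 24 h; MCP-1 by ELISA; bidirectional fit vs DMSO; cytotoxicity via SRB (0.1% stain, 10% TCA fix, 560 nm) in parallel wells.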

Read-out in assay [19]: Vascular cell adhesion molecule 1 (VCAM1), VCAM1 (gene 7412)
In words: BSK_hDFCGF_VCAM1: BioMAP Diversity Plus: hDFCGF Assay for Vascular cell adhesion molecule 1 (VCAM1) Biomarker Activity (AID 2283065).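 For AC50: VCAM-1 protein level quantified by ELISA after 24 h chemical exposure.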 Particulars: primary human foreskin fibroblasts; actives raise or lower the signal. A digest of the protocol:
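Cells are dosed, cultured for 24 h, then VCAM-1 is quantified by ELISA; signal increases and decreases are both fitted relative to DMSO.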

Sequence of E-selectin (Homo sapiens) (P16581 whole entry, looked up): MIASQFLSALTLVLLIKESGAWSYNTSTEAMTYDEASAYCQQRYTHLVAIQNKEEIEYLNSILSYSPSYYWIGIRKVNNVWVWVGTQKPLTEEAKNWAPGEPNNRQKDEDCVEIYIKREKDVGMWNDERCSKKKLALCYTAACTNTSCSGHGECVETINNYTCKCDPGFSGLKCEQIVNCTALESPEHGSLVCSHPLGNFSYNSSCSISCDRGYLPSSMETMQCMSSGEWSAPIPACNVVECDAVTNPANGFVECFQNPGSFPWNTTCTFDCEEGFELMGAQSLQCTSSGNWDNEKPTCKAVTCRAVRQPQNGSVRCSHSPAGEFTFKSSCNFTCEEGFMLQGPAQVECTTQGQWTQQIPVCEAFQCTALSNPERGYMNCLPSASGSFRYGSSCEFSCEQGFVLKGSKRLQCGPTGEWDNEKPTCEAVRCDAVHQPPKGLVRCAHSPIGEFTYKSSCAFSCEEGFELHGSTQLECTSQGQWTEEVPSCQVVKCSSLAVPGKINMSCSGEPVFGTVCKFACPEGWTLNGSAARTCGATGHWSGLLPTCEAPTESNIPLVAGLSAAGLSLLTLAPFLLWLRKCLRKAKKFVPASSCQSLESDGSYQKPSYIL

Regarding `COC(=O)CC(=O)OC`, the outcome in assay [1], in [2], in assay [3], in [4], in assay [5] and in assay [6] was inactive. Also, the result in assay [7], in assay [8], in assay [9], in [10], in assay [11] and in assay [12] was inactive. The result in [13], in assay [14], in assay [15], in assay [16], in [17] and in assay [18] was inactive.

For `COc1ccc2sc(C(=O)Nc3nnn[nH]3)c(OC(C)C)c2c1`, the AC50 in assay [1] was 7.77 µM (active); in assay [2], 15.5 µM (active); in [19], 12.2 µM (active); in assay [3], 6.57 µM (active); in assay [4], 24 µM (active); in assay [7] it was 19.9 µM (active). The AC50 in [8] is 19.9 µM (active); in assay [9], 19.9 µM (active); in assay [10] it was 16.7 µM (active); in assay [11], 27 µM (active); in assay [12], 29.5 µM (active); in assay [13], 7.18 µM (active). Further, the AC50 in [14] is 23.4 µM (active); in [15], 28.5 µM (active); in assay [16], 9.83 µM (active); in assay [17], 13.2 µM (active); in [18], 19.8 µM (active).

As for `Cc1ccc(O)cc1`, the result in assay [1], in assay [2], in [3], in assay [4], in [5] and in assay [6] was inactive. In addition, the result in assay [7], in assay [9], in [10], in assay [12], in [13] and in assay [14] was inactive. The result in [15], in [16], in assay [17] and in [18] was inactive.

Turning to `NC(=O)NO`, the result in assay [1], in assay [2], in assay [3], in [4], in assay [5] and in [7] was inactive. In addition, the outcome in assay [8], in assay [9], in assay [10], in assay [11], in [12] and in [13] was inactive. Besides, the outcome in assay [14], in [15], in assay [16], in assay [17] and in [18] was inactive.

Regarding `COC(=O)c1c(Cl)c(Cl)c(C(=O)OC)c(Cl)c1Cl`, the result in assay [1], in assay [2], in assay [3], in assay [4], in [5] and in assay [7] was inactive. For the same molecule, the result in assay [8], in assay [9], in [10], in [11], in [12] and in [14] was inactive. Further, the result in [15], in assay [16], in assay [17] and in assay [18] was inactive. For the same molecule, the AC50 in [13] is 11.4 µM (active).

Regarding `CCN(C(=O)c1cc(C)cc(OC[C@H](C)Nc2ccncc2)c1)C(C)C`, the result in assay [1], in [2], in assay [19], in assay [3], in assay [4] and in assay [6] was inactive. For the same molecule, the result in assay [7], in assay [9], in assay [13], in assay [14], in [15] and in assay [16] was inactive. For the same molecule, the outcome in assay [17] and in [18] was inactive. Further, the AC50 in [12] is 13.5 µM (active).

In the case of `CC/C(=C\C(=N/O)C(N)=O)C(C)[N+](=O)[O-]` (stereo not given), the outcome in assay [1], in assay [2], in assay [19], in assay [3], in assay [4] and in assay [7] was inactive. Besides, the result in assay [8], in assay [9], in assay [10], in [12], in assay [13] and in assay [15] was inactive. Also, the outcome in assay [16], in assay [17] and in assay [18] was inactive.

For `CCCCCCc1ccc(O)cc1O`, the AC50 was 33.2 µM (active) in assay [1]; 33.6 µM (active) in assay [2]; 30.7 µM (active) in [3]; 31.3 µM (active) in [4]; 30.3 µM (active) in assay [7]; 32.7 µM (active) in [8]. For the same molecule, the AC50 in assay [9] is 29.7 µM (active); in assay [10] it was 26.2 µM (active); in assay [12], 31.6 µM (active); in assay [13], 27.6 µM (active); in assay [14] it was 31.8 µM (active); in assay [15], 29.6 µM (active). The figures for the AC50 in assay [16], in assay [17] and in [18] were 28.5 µM (active), 26.6 µM (active) and 30.2 µM (active), respectively.

Usually AC50 stands for the concentration at which the activity in the assay is half-maximal.
